Assay results as given in PubChem BioAssay AID1159580 (chemical genetic matrix, 2015).
“And” between values parts separate entries of the source, which are not always exact repeats. Identical values can stand only once. The campaign covered roughly 5,500 compounds. About 2,000 (36%) were called active. Roughly 18% stayed inconclusive and do not appear here. Rule as the data show it: active = normalized growth mostly below about 0.91 (no sharp cut-off); inconclusive = no clear call, values can overlap the other calls; inactive = mostly above about 0.92. The list shows a part of the results. A structure can be active in one record and inactive in another.

Experiment: chemical genetic growth profiling, strain panel (AID 1159580);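 also: tested at 20 µM; growth read once vehicle control cultures reached saturation at 30 °C; 1 = growth at the plate median or of vehicle wells; lower values mean less growth of the strain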
Settings: growth OD

Measured: normalized growth

CC(C)COCC(CN(Cc1ccccc1)c1ccccc1)N1CCCC1 (stereo not given)
0.798 (active) and 1.01 (inactive): S. cerevisiae deletion strains, locus YJR075W, strain HOC1, stronger effect = lower value
active: S. cerevisiae deletion strains, locus YKR001C, strain vps1, stronger effect = lower value 0.793 | S. cerevisiae deletion strains, locus YLR058C, strain SHM2, stronger effect = lower value 0.858 | S. cerevisiae deletion strains, locus YLR262C, strain YPT6, stronger effect = lower value 0.59 | S. cerevisiae deletion strains, locus YLR342W, strain FKS1 (second series), stronger effect = lower value 0.707 | S. cerevisiae deletion strains, locus YLR418C, strain cdc73, stronger effect = lower value 0.698 | S. cerevisiae deletion strains, locus YML032C, strain rad52, stronger effect = lower value 0.904 | S. cerevisiae deletion strains, locus YMR223W, strain ubp8, stronger effect = lower value 0.894 | S. cerevisiae deletion strains, locus YNL067W, strain RPL9B, stronger effect = lower value 0.843 | S. cerevisiae deletion strains, locus YNL153C, strain GIM3, stronger effect = lower value 0.823 | S. cerevisiae deletion strains, locus YNL233W, strain BNI4, stronger effect = lower value 0.781 | S. cerevisiae deletion strains, locus YNR052C, strain pop2, stronger effect = lower value 0.887 | S. cerevisiae deletion strains, locus YOL006C, strain TOP1, stronger effect = lower value 0.242 | S. cerevisiae deletion strains, locus YPL055C, strain LGE1, stronger effect = lower value 0.653 | S. cerevisiae deletion strains, locus YPR163C, strain tif3, stronger effect = lower value 0.792 | S. cerevisiae strains, strain wild type, stronger effect = lower value 0.878
inactive: S. cerevisiae deletion strains, locus YKL009W, strain mrt4, stronger effect = lower value 0.935 | S. cerevisiae deletion strains, locus YKL068W, stronger effect = lower value 0.989 | S. cerevisiae deletion strains, locus YKL085W, strain MDH1 (second series), stronger effect = lower value 0.979 | S. cerevisiae deletion strains, locus YKL085W, strain MDH1, stronger effect = lower value 0.979 | S. cerevisiae deletion strains, locus YKL160W, strain elf1, stronger effect = lower value 1.02 | S. cerevisiae deletion strains, locus YKL190W, strain CNB1, stronger effect = lower value 0.923 | S. cerevisiae deletion strains, locus YKR026C, strain gcn3, stronger effect = lower value 1.03 | S. cerevisiae deletion strains, locus YKR091W, strain srl3, stronger effect = lower value 1.02 | S. cerevisiae deletion strains, locus YLL001W, strain dnm1, stronger effect = lower value 1.03 | S. cerevisiae deletion strains, locus YLL026W, stronger effect = lower value 1.02 | S. cerevisiae deletion strains, locus YLL041C, strain sdh2, stronger effect = lower value 1.05 | S. cerevisiae deletion strains, locus YLR027C, strain aat2, stronger effect = lower value 1.01 | S. cerevisiae deletion strains, locus YLR039C, strain RIC1, stronger effect = lower value 0.705 | S. cerevisiae deletion strains, locus YLR102C, strain apc9, stronger effect = lower value 0.989 | S. cerevisiae deletion strains, locus YLR113W, strain HOG1, stronger effect = lower value 1.01 | S. cerevisiae deletion strains, locus YLR221C, strain rsa3, stronger effect = lower value 0.996 | S. cerevisiae deletion strains, locus YLR258W, strain gsy2, stronger effect = lower value 1.03 | S. cerevisiae deletion strains, locus YLR262C, strain YPT6 (second series), stronger effect = lower value 1.01 | S. cerevisiae deletion strains, locus YLR268W, strain sec22, stronger effect = lower value 0.935 | S. cerevisiae deletion strains, locus YLR320W, strain mms22, stronger effect = lower value 0.948 | S. cerevisiae deletion strains, locus YLR330W, strain CHS5, stronger effect = lower value 0.95 | S. cerevisiae deletion strains, locus YLR342W, strain FKS1, stronger effect = lower value 1 | S. cerevisiae deletion strains, locus YLR357W, strain rsc2, stronger effect = lower value 1.01 | S. cerevisiae deletion strains, locus YLR370C, strain arc18, stronger effect = lower value 1.04 | S. cerevisiae deletion strains, locus YLR371W, strain rom2, stronger effect = lower value 0.961 | S. cerevisiae deletion strains, locus YLR384C, strain iki3, stronger effect = lower value 1.03 | S. cerevisiae deletion strains, locus YML016C, strain PPZ1, stronger effect = lower value 0.973 | S. cerevisiae deletion strains, locus YML120C, strain ndi1, stronger effect = lower value 1.05 | S. cerevisiae deletion strains, locus YML124C, strain tub3, stronger effect = lower value 0.989 | S. cerevisiae deletion strains, locus YMR058W, strain fet3, stronger effect = lower value 0.997 | S. cerevisiae deletion strains, locus YMR078C, strain ctf18, stronger effect = lower value 0.986 | S. cerevisiae deletion strains, locus YMR125W, strain sto1, stronger effect = lower value 1.03 | S. cerevisiae deletion strains, locus YMR129W, stronger effect = lower value 1.02 | S. cerevisiae deletion strains, locus YMR205C, strain PFK2, stronger effect = lower value 1.02 | S. cerevisiae deletion strains, locus YMR231W, strain pep5, stronger effect = lower value 1.04 | S. cerevisiae deletion strains, locus YMR307W, strain GAS1, stronger effect = lower value 0.726 | S. cerevisiae deletion strains, locus YNL071W, strain lat1, stronger effect = lower value 1.03 | S. cerevisiae deletion strains, locus YNL128W, strain TEP1, stronger effect = lower value 0.981 | S. cerevisiae deletion strains, locus YNL175C, strain NOP13, stronger effect = lower value 1 | S. cerevisiae deletion strains, locus YNL183C, strain NPR1, stronger effect = lower value 0.935 | S. cerevisiae deletion strains, locus YNL197C, strain WHI3, stronger effect = lower value 1.02 | S. cerevisiae deletion strains, locus YNL209W, strain ssb2, stronger effect = lower value 1.03 | S. cerevisiae deletion strains, locus YNL224C, strain SQS1, stronger effect = lower value 1.01 | S. cerevisiae deletion strains, locus YNL248C, strain rpa49, stronger effect = lower value 1.02 | S. cerevisiae deletion strains, locus YNL250W, strain rad50, stronger effect = lower value 0.957 | S. cerevisiae deletion strains, locus YNL271C, strain bni1, stronger effect = lower value 0.992 | S. cerevisiae deletion strains, locus YNL298W, strain CLA4, stronger effect = lower value 0.994 | S. cerevisiae deletion strains, locus YNL307C, strain MCK1, stronger effect = lower value 0.965 | S. cerevisiae deletion strains, locus YNL322C, strain KRE1 (second series), stronger effect = lower value 1.06 | S. cerevisiae deletion strains, locus YNL322C, strain KRE1, stronger effect = lower value 1 | S. cerevisiae deletion strains, locus YNR049C, strain mso1, stronger effect = lower value 1.02 | S. cerevisiae deletion strains, locus YOL012C, strain htz1 0.611 | S. cerevisiae deletion strains, locus YOL147C, strain pex11, stronger effect = lower value 0.989 | S. cerevisiae deletion strains, locus YOR001W, strain rrp6, stronger effect = lower value 1.01 | S. cerevisiae deletion strains, locus YOR061W, strain CKA2, stronger effect = lower value 0.93 | S. cerevisiae deletion strains, locus YOR069W, strain VPS5, stronger effect = lower value 0.983 | S. cerevisiae deletion strains, locus YOR070C, strain gyp1, stronger effect = lower value 1.02 | S. cerevisiae deletion strains, locus YOR080W, strain dia2, stronger effect = lower value 1.06 | S. cerevisiae deletion strains, locus YOR083W, strain WHI5 (second series), stronger effect = lower value 1.03 | S. cerevisiae deletion strains, locus YOR083W, strain WHI5, stronger effect = lower value 0.967 | S. cerevisiae deletion strains, locus YOR106W, strain vam3, stronger effect = lower value 1.03 | S. cerevisiae deletion strains, locus YOR136W, strain idh2, stronger effect = lower value 0.954 | S. cerevisiae deletion strains, locus YOR144C, strain elg1, stronger effect = lower value 0.99 | S. cerevisiae deletion strains, locus YOR184W, strain ser1, stronger effect = lower value 0.888 | S. cerevisiae deletion strains, locus YOR231W, strain MKK1, stronger effect = lower value 0.982 | S. cerevisiae deletion strains, locus YOR265W, strain rbl2, stronger effect = lower value 1.02 | S. cerevisiae deletion strains, locus YOR270C, strain vph1, stronger effect = lower value 0.972 | S. cerevisiae deletion strains, locus YOR290C, strain snf2, stronger effect = lower value 1.02 | S. cerevisiae deletion strains, locus YOR316C, strain cot1, stronger effect = lower value 0.979 | S. cerevisiae deletion strains, locus YPL051W, strain arl3, stronger effect = lower value 0.99 | S. cerevisiae deletion strains, locus YPL078C, strain atp4, stronger effect = lower value 1.04 | S. cerevisiae deletion strains, locus YPL106C, strain sse1, stronger effect = lower value 1.06 | S. cerevisiae deletion strains, locus YPL240C, strain hsp82, stronger effect = lower value 1.02 | S. cerevisiae deletion strains, locus YPL241C, strain CIN2, stronger effect = lower value 0.98 and 1 | S. cerevisiae deletion strains, locus YPL256C, strain CLN2, stronger effect = lower value 0.98 | S. cerevisiae deletion strains, locus YPR119W, strain clb2, stronger effect = lower value 0.989 | S. cerevisiae deletion strains, locus YPR141C, strain kar3, stronger effect = lower value 0.984 | S. cerevisiae deletion strains, locus YPR167C, strain met16, stronger effect = lower value 0.988 | S. cerevisiae deletion strains, strain wtn01, stronger effect = lower value 0.912
